Results reported in the supplement of paper PMC10127200.
Structures can show the parent of a compound that is named as a salt.

Columns and labels:
Test in all cases: Euclidean distance of Cell Painting phenotypic profile (signed KS, 77 features) to DMSO centroid (dimensionless distance); 5 or 10 uM (library dependent); higher = stronger phenotypic change vs DMSO (phenoactivity)
Details in all cases: 48 h
786-O = system: 786-O
Summary of the method: (§1)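 Library compounds were applied at 10 or 5 uM, depending on the library, with 0.1% DMSO final, for 48 h to five cancer lines and a healthy fibroblast line. After staining, cells were imaged confocally at 20X across 9 fields per well, and Harmony extracted 77 features, each scored as a signed Kolmogorov-Smirnov statistic against vehicle wells on the same plate. Phenoactivity is the Euclidean distance between each profile and the median vehicle profile, with profiles first plate-position corrected, correlation-weighted and averaged over replicates at the top dose.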

A549 = system: A549
Summary of the method: as §1

DU145 = system: DU145
Summary of the method: as §1

FB = system: FB
Summary of the method: as §1

HEPG2 = system: HEPG2
Summary of the method: as §1

OVCAR4 = system: OVCAR4
Summary of the method: as §1

SMILES	Euclidean distance (786-O)	Euclidean distance (A549)	Euclidean distance (DU145)	Euclidean distance (FB)	Euclidean distance (HEPG2)	Euclidean distance (OVCAR4)
O=C(O)/C=C/c1ccc(Cn2ccnc2)cc1 [Ozagrel sodium]	1.06	1.08	1.01	1.07	1.03	0.564
COc1cc2c(cc1OC)[C@@H]1Cc3ccc(OC)c(OC)c3CN1CC2 [Rotundine]	1.84	0.769	1.07	1.26	0.595	1.2
COC(=O)N1CCN(Cc2cccc(NC(=O)Nc3ccc(C)nc3)c2F)CC1	1.27	1.17	0.538	0.851	0.768	1.28
COc1nc(N)nc2c1ncn2[C@@H]1O[C@H](CO)[C@@H](O)[C@@H]1O [Nelarabine]	1.28	1.4	0.995	2.02	0.531	1.1
CC(C)(CO)[C@@H](O)C(=O)NCCC(=O)NCCSSCCNC(=O)CCNC(=O)[C@H](O)C(C)(C)CO [D-Pantethine]	1.1	1.2	0.679	1	0.969	1.35
c1cncc(CN2CCC(n3ncc4c(N5CCOCC5)nc(-c5ccc6[nH]ccc6c5)nc43)CC2)c1	4.57	4.67	4.08	4.59	3.78	3.57
O=C(NC(Cc1cc(=O)[nH]c2ccccc12)C(=O)O)c1ccc(Cl)cc1 (centres undefined) [Rebamipide]	1.17	1.17	1.29	0.77	1.97	1.06
CCn1cc(C(=O)O)c(=O)c2cc(F)c(N3CCNCC3)nc21 [Enoxacin Sesquihydrate]	1.35	1.38	0.79	0.738	0.516	1.19
CC(C)C[C@H](NC(=O)[C@H]1O[C@@H]1C(=O)O)C(=O)NCCCCN=C(N)N	1.31	1.07	1.07	1.02	0.615	1.09
CCCCCCCCCCCCC[N+](C)(C)Cc1ccccc1 [Benzalkonium chloride]	2.54	2.29	2.89	1.54	2.12	2.53
NS(=O)(=O)NCCNc1nonc1/C(=N/O)Nc1ccc(F)c(Br)c1	1.34	1.13	1.07	1.35	0.971	0.884
Cc1cn(-c2cc(NC(=O)c3ccc(C)c(Nc4nccc(-c5cnccn5)n4)c3)cc(C(F)(F)F)c2)cn1 [Radotinib]	1.61	1.33	1.78	1.12	0.843	1.17
COC(=O)c1cc(OC)c2c(c1-c1c(C(=O)OC)cc(OC)c3c1OCO3)OCO2 [Bifendate]	1.36	1.51	0.627	1.22	0.392	1.35
N[C@@H]1CONC1=O [D-Cycloserine]	1.67	1.18	1.43	0.939	0.865	0.96
Cc1ccc(NC(=O)C2(c3ccc4c(c3)OC(F)(F)O4)CC2)nc1-c1cccc(C(=O)O)c1 [VX-809 (Lumacaftor)]	1.11	0.637	1.55	0.88	0.294	1.02
N[C@@H](CC(=O)O)C(=O)O [L-aspartic Acid]	1.2	1.3	0.701	0.809	0.455	1.44
CCC1(O)C(=O)OCc2c1cc1n(c2=O)Cc2c-1nc1ccccc1c2CCNC(C)C (centres undefined) [Belotecan (CKD-602) hydrochloride]	4.55	3.8	3.52	3.19	3.12	3.62
COc1ccc(-c2cc(=O)c3c(O)cc(O[C@@H]4O[C@H](CO[C@@H]5O[C@@H](C)[C@H](O)[C@@H](O)[C@H]5O)[C@@H](O)[C@H](O)[C@H]4O)cc3o2)cc1O [Diosmin]	0.665	0.621	1.01	0.778	0.671	0.702
CO/N=C(\C(=O)N[C@@H]1C(=O)N2C(C(=O)O)=C(CSc3nc(C)c(CC(=O)O)s3)CS[C@H]12)c1csc(N)n1 [Cefodizime Sodium]	0.755	1.08	1.48	0.804	0.792	0.754
CN(C)CCOC(C)(c1ccccc1)c1ccccn1 (centres undefined) [Doxylamine Succinate]	1.09	0.709	1.18	1.42	0.475	1.14
CN(C)CCC=C1c2ccccc2COc2ccccc21 [Doxepin HCl]	1.22	1.14	1.36	1.45	0.967	2.09
CC(=O)N[C@H]1[C@H]([C@H](O)[C@H](O)CO)OC(C(=O)O)=C[C@@H]1NC(=N)N [Zanamivir]	1.74	1	0.755	0.983	0.8	1.21
CCC(C)(C)c1ccc(CC(C)CN2C[C@@H](C)O[C@@H](C)C2)cc1 (some centres undefined) [Amorolfine HCl]	0.719	0.701	0.552	1.61	0.635	0.693
COc1ccc(NC(=O)c2ccc(C(=N)N(C)C)cc2)c(C(=O)Nc2ccc(Cl)cn2)c1 [Betrixaban]	1.22	0.664	0.647	0.875	0.841	0.904
CC(C)C[C@H](NC(=O)CNC(=O)c1cc(Cl)ccc1Cl)B(O)O	5.04	3.61	5.19	3.83	4.44	4.31

SMILES	Euclidean distance (786-O)	Euclidean distance (A549)	Euclidean distance (DU145)	Euclidean distance (FB)	Euclidean distance (HEPG2)	Euclidean distance (OVCAR4)
C[C@]12CCC(=O)C=C1C=C[C@@H]1[C@@H]2CC[C@@]2(C)[C@H]1CC[C@@]21CCC(=O)O1 [Canrenone]	1.64	0.961	1.1	1.33	1.24	1.05
O=C(CCCN1CC=C(n2c(=O)[nH]c3ccccc32)CC1)c1ccc(F)cc1 [Droperidol]	1.34	0.569	0.766	0.888	0.689	0.73
CCOc1cc2ncc(C#N)c(Nc3ccc(OCc4ccccn4)c(Cl)c3)c2cc1NC(=O)/C=C/CN(C)C [Neratinib (HKI-272)]	2.26	2.39	2.02	4.01	0.96	2.16
CO/N=C(\C(=O)N[C@@H]1C(=O)N2C(C(=O)O)=C(CSc3nc(=O)c(O)nn3C)CS[C@H]12)c1csc(N)n1 [Ceftriaxone Sodium Trihydrate]	1.01	0.779	1.23	0.836	0.792	0.926
CCCc1nn(C)c2c(=O)[nH]c(-c3cc(S(=O)(=O)N4CCN(C)CC4)ccc3OCC)nc12 [Sildenafil]	1.51	0.754	0.716	1.08	0.767	1.17
CN(Cc1cc(Br)cc(Br)c1N)C1CCCCC1 [Bromhexine]	0.96	1.02	0.619	0.847	0.566	1.03
CC1=NN(c2ccccc2)C(=O)C1 [Edaravone]	1.25	1.04	0.819	0.807	1.31	1.02
CC1(C)Cc2c(-c3ccccc3)c(-c3ccc(Cl)cc3)c(CC(=O)O)n2C1 [Licofelone]	0.977	1.12	1.32	1.22	0.815	1.41
NCCc1c[nH]cn1 [Histamine]	1.05	1.15	1.33	1.24	1.08	1.27
COc1ccc(Cn2ccc3ccc(C(=O)NO)cc32)cc1	1.83	1.18	1.25	2.16	1.5	0.415
CCC(=O)OCC(=O)[C@@]1(OC(=O)CC)[C@@H](C)C[C@H]2[C@@H]3CCC4=CC(=O)C=C[C@]4(C)[C@@]3(F)[C@@H](O)C[C@@]21C [Betamethasone Dipropionate]	1.67	2.06	2.69	2.18	0.697	1.59
N#C/C(=C(/N)Sc1ccc(N)cc1)c1ccccc1C(F)(F)F	0.949	1.46	0.889	1.1	1.41	0.988
C[N+](C)(C)CCOC(=O)CCC(=O)OCC[N+](C)(C)C [Succinylcholine Chloride Dihydrate]	1.36	2.04	1.93	1.82	1.34	1.91
CCC(=O)NC[C@@H]1C[C@H]1c1cccc2c1CCO2 [Tasimelteon]	1.21	1.04	0.924	1.26	0.397	1.28
CC(=O)OCC(=O)[C@@]12OC(C)(C)O[C@@H]1C[C@H]1[C@@H]3C[C@H](F)C4=CC(=O)C=C[C@]4(C)[C@@]3(F)[C@@H](O)C[C@@]12C [Fluocinonide]	1.34	2.13	2.47	1.51	0.846	1.99
C[C@@H]1COCCN1c1cc(C2([S@](C)(=N)=O)CC2)nc(-c2cc[nH]c3nccc2-3)n1	2.52	2.73	2.21	3.12	2.29	2.88
CNC(=O)c1cccc(-c2ccc3c(N4CCOC[C@@H]4C)nc(N4CCOC[C@@H]4C)nc3n2)c1	4	3.14	2.52	4.98	4.09	4.15
CCNC(=O)[C@@H]1CCCN1C(=O)[C@H](CCCN=C(N)N)NC(=O)[C@H](CC(C)C)NC(=O)[C@@H](C)NC(=O)[C@H](Cc1ccc(O)cc1)NC(=O)[C@H](CO)NC(=O)[C@H](Cc1c[nH]c2ccccc12)NC(=O)[C@H](Cc1cnc[nH]1)NC(=O)[C@@H]1CCC(=O)N1 [Alarelin Acetate]	0.728	1.38	0.974	2.05	1.87	1.24
Cc1ccccc1C(C(=O)NC1CCCCC1)N(C(=O)Cn1ccnc1C)c1cccc(F)c1 (centres undefined)	1.02	1.06	1.01	1.52	0.839	1.59
CC1=C(CC(=O)O)c2cc(F)ccc2/C1=C\c1ccc([S+](C)[O-])cc1 (centres undefined) [Sulindac]	0.824	0.664	0.975	0.812	1.5	1.26
COc1cc2c(cc1OC)CC(=O)N(CCCN(C)C[C@H]1Cc3cc(OC)c(OC)cc31)CC2 [Ivabradine HCl]	1.05	1.49	1.14	0.867	2.1	0.925
O=C(O)CC(O)(CC(=O)O)C(=O)O [Citric acid]	0.88	0.725	1.02	0.899	0.774	0.991
Cc1cc2c(F)c(Oc3ncnn4cc(OC[C@@H](C)OC(=O)[C@H](C)N)c(C)c34)ccc2[nH]1	2.11	1.25	1.14	1.57	0.818	1.35
Nc1cc(F)ccc1NC(=O)c1ccc(CNC(=O)/C=C/c2cccnc2)cc1 [Tucidinostat (Chidamide)]	3.36	2.59	2.35	3.31	3.09	2.66
